An excerpt weighted towards active compounds, which were near 2.3% of everything screened.
PP1 inh = blocks human PP1-alpha phosphatase, a PP5 counter-screen; P62136; purified PP1alpha, OMFP fluorescence; inhibition, % at 6.7 µM; 320,000 tested, 0.9% active;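 active means inhibition above the mean inhibition of all tested compounds plus 3 SD, computed separately for each screening campaign, cut at about 15% in these data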
EBNA-1 inhibitor = blocks EBNA-1 binding to DNA | EBNA-1 DNA binding, fluorescence polarization | inhibition, % at 14.8 µM | 300,000 tested, 0.34% active; in the data active means inhibition above about 28%
MsrA act = activates bovine MsrA enzyme. purified bovine MsrA, absorbance read-out. activation, % at 10.6 µM. 360,000 tested, 0.3% active. AID 602163; in the data active means activation above about 7.5%;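 further: 0% = vehicle and 100% = reference activator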
ZTA DNA inh = ZTA (EBV) inhibition in EBNA-1 counter-screen; 320,000 tested, 0.15% active; ZTA-DNA binding, fluorescence polarization; inhibition, % at 11 µM; AID 2234; P03206; in the data active means inhibition above about 33%
Target sequence (P03206 whole entry, looked up): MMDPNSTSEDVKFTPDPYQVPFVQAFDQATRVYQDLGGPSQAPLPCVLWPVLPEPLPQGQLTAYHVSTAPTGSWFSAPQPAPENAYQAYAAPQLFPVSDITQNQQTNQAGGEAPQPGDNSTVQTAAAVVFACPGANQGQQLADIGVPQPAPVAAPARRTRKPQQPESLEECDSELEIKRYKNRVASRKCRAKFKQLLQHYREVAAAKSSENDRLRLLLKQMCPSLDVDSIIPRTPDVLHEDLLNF
PP5 primary = inhibitors of human protein phosphatase 5 (PP5); purified PP5c, OMFP substrate fluorescence; P53041; AID 1987; 320,000 tested, 0.18% active; inhibition, % at 6.7 µM;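 active means inhibition above the campaign's mean inhibition across all tested compounds plus 3 SD, cut at about 9.5% in these data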;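 further: 0% = DMSO only and 100% = 100 µM cantharidin control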
MsrA inhibitor = inhibitors of bovine MsrA; purified bovine MsrA, absorbance read-out; inhibition, % at 15.5 µM; 360,000 tested, 0.75% active; AID 651718;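 further: 0% = vehicle wells with enzyme and 100% = reference inhibitor wells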
MsrA inh confirm = confirmation of bovine MsrA inhibitors. shares compounds with MsrA inhibitor. purified bovine MsrA, absorbance read-out. inhibition, % at 15.5 µM. 2,300 tested, 41% active;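 further: coupled to thioredoxin reductase with NADPH and selenocystamine and DMSO as substrate; 0% = vehicle only and 100% = full effect of reference inhibitor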
* hit, by the source's call; · = not tested or not shown. Unless noted, no stated cut-off is given here; in the data, active means inhibition above about 4.5%; inactive means the rest.

SMILES | PP1 inh | EBNA-1 inhibitor | MsrA act | ZTA DNA inh | PP5 primary | MsrA inhibitor | MsrA inh confirm
C/C(=N\NC(=O)c1ccccc1O)c1c(O)n(C2CCCCC2)c(=O)[nH]c1=O | 3 | 8 | -5 | 19 | 4 | 5.0* | 6.7*
COC(=O)C1=C(c2ccc(OC(F)(F)F)cc2)C[C@@H]2CC[C@H]1N2C(=O)NCCOc1ccccc1 | 3 | · | -9 | 1 | 8 | 1 | ·
CCOC(=O)c1c(C=O)c2ccccc2n1Cc1ccccc1 | -1 | -2 | -2 | -1 | 3 | 4.9* | 5.0*
CC(C)n1c(O)c(C=NCc2cccnc2)c(=O)[nH]c1=S | -3 | 5 | -5 | 4 | -2 | 4.9* | 5.2*
CCN1C[C@]2(C)CC[C@H](O)[C@]34C1[C@H](C[C@H]23)[C@@]1(O)C[C@H](OC)[C@H]2C[C@@H]4[C@@H]1C2O (stereo not given in full) | 3 | -10 | -2 | -9 | 1 | -1 | ·
COc1cc(N2CCOCC2)ccc1/C=C1\C(=O)NC(=O)N(Cc2cccs2)C1=O | 1 | 5 | -4 | 15 | 0 | 6.4* | 3
N#CCCn1cc(C(=O)Nc2ccccc2Br)c(-c2ccc([N+](=O)[O-])cc2)n1 | 1 | 7 | 3 | 12 | -1 | 47* | 0
CCCCNC(=O)c1c(N)n(CCCOC)c2nc3ccccc3nc12 | 5 | -5 | -1 | 9 | 5 | 1 | ·
O=C(O)C(Br)CBr (stereo not given) | -2 | · | -4 | -10 | -2 | 0 | ·
CC(=O)c1ccc2c(c1)C1C(Cl)C(Sc3ccccc3[N+](=O)[O-])CC1C(c1ccccc1[N+](=O)[O-])N2 (stereo not given) | 16* | 4 | -3 | 10 | 2 | 5.5* | 2
COc1cc(N2CCOCC2)ccc1/C=C1\C(=O)NC(=O)N(Cc2ccc3c(c2)OCO3)C1=O | -4 | 1 | -5 | -6 | -1 | 6.2* | 2
O=C1c2cccc3cccc(c23)C(=O)N1/N=C/c1c(O)n(-c2ccccc2)c(=O)[nH]c1=O | 3 | 3 | -3 | -7 | 3 | 5.1* | 3
COC(=O)C1=C(c2ccc(-c3ccccc3)c(F)c2)C[C@@H]2CC[C@H]1N2C(=O)N1CCc2cc(OC)c(OC)cc2C1 | -1 | · | -5 | 8 | 5 | 0 | ·
Cc1ccc(C)c(Cn2c(C(=O)O)c(C=O)c3ccccc32)c1 | -1 | -5 | -5 | 0 | 1 | 0 | ·
c1ccc(-c2ccc(CN3Cc4ccccc4-n4nncc4C3)cc2)cc1 | · | · | -3 | · | · | 0 | ·
